Screens as filed in PubChem BioAssay.
SARS PLP yeast = inhibitors of SARS-CoV papain-like protease in yeast; AID 485353; S. cerevisiae expressing SARS-CoV PLpro, growth rescue; Potency, µM (highest dose often 32.9 µM), for inactives: at the highest dose activity, positive = growth rescue, usual class: activators; 330,000 tested, 0.19% active; calls by dose curve; note: potency is the fitted concentration of half-maximal effect; 0% is about no effect; nearly all actives have a fitted effect of over 55% in size
CHX counter = counter-screen hit for Shiga toxin inhibitors, cycloheximide. cell reporter, cycloheximide protein synthesis inhibition counterscreen. max response, %. 300,000 tested, 12% active. AID 2314; in the data active = max response mostly above about 13%, no sharp cut-off; inactive = mostly below about 14%; note: read at 38.3 µM for the half of the compounds with a filed dose; 0% is about no effect
Pf growth 96h = inhibits malaria parasite growth, 96 h; Potency, µM (doses to about 28.7 µM), inactives show top-dose activity change, negative = inhibition, usual class: inhibitors; 320,000 tested, 6.9% active; P. falciparum luciferase reporter growth, 96 h; note: potency is the fitted concentration of half-maximal effect; % is set by controls: 0 for no effect and ±100 for the full control effect
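Plates of compound plus infected erythrocytes (2% hematocrit, 0.05% parasitemia final) incubate 96 hours, 37 C, 5% CO2. Detection reagent added; reduced luminescence from the parasites' luciferase reporter flags inhibition.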
NS1 inh = influenza NS1 inhibition. Potency, µM (top dose mostly 46.1 µM), for the others: at the highest dose activity, positive = more growth. 270,000 tested, 0.4% active. AID 2326; calls by dose curve; note: potency is the fitted concentration of half-maximal effect; actives are rising curves; nearly all actives have a fitted effect of over 50% in size
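In this qHTS, NS1 from influenza A is expressed in budding yeast, where it slows growth. Cells are switched from glucose to 2% galactose medium (pH 6.0, -URA), treated with compound, and growth recovery is read at OD600.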
Pf growth 48h = inhibits P. falciparum growth in the first generation, 48 h; P. falciparum luciferase growth in erythrocytes, 48 h; Potency, µM (doses to about 28.7 µM), for inactives: top-dose activity change, negative = inhibition, usual class: inhibitors; 310,000 tested, 5.9% active; note: potency is the fitted concentration of half-maximal effect; % is set by controls: 0 for no effect and ±100 for the full control effect
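Erythrocytes infected with P. falciparum carrying an integrated firefly luciferase reporter (2% hematocrit, 0.1% parasitemia final) were exposed to compounds in RPMI 1640 with 0.5% Albumax at 37 C, 5% CO2. Growth inhibition was scored as reduced luminescence.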
Shiga inhibitor = inhibitors of Shiga toxin in Vero cells; AID 2315; Vero cells, Shiga toxin protein synthesis inhibition reporter; inhibition, % at 38.7 µM; 290,000 tested, 9.2% active; in the data active = inhibition mostly above about 28%, no sharp cut-off; inactive = mostly below about 43%; note: 0% is about no effect
* = called active by the depositor; i = inactive; ? = inconclusive; / = not tested or not shown; [ ] = remark or other dose. Compounds with a hit are over-represented: about 21% of the library has one in this group of screens. Unless noted, calls come from the whole dose curve; as a rule, active = well fitted inhibition curve with a large enough effect; inconclusive = small, poorly fitted or top-dose-only effect, or another doubt; inactive = no such curve, though single readings can be large or run the other way.

SMILES	SARS PLP yeast	CHX counter	Pf growth 96h	NS1 inh	Pf growth 48h	Shiga inhibitor
COc1cc(C(=O)NC2CCCC(C)C2C)ccc1OCC(=O)N1CCOCC1 (stereo not drawn)	-5.6%	/	-8.9%	/	9.3%	/
Cc1[nH]c2ccccc2c1N=Nc1ccccc1F	-22.8%	24.4*	5.3%	/	13.9%	52.8*
CCOC(=O)c1ccc(NC(=O)c2nc[nH]c2C(=O)N[C@@H](C)C(=O)OC(C)(C)C)cc1	0.8%	-5.4	?	10.2%	?	10.8
CC(=O)N1CCOc2cc(S(=O)(=O)Nc3cccc(C(F)(F)F)c3)c(Cl)cc21	-1.2%	/	?	/	13.1µM*	/
CCOc1ccc(NC(=S)N2C3CCCC2CC(NC(=O)C2CC2)C3)cc1 (stereo not drawn)	14.4%	-0.2	31.1%	25.9%	-29.9%	-15.5
CC(C)CCNC(=O)NC(=O)COc1ccccc1C#N	-5.6%	18.6*	5.0%	-1.0%	26.6%	29.6*
COc1ccc(CCNCC(=O)Nc2ccccc2C(F)(F)F)cc1	-0.6%	-2.5	-27.8%	/	13.1µM*	-1.4
CCCCN(C)CCNC(=O)c1cc2cc3ccc(OC)cc3nc2o1	1.0%	-3.0	1.3%	0.5%	12.0%[0.00184 µM]	-4.3
O=C(NCC1CC1)C1(S(=O)(=O)c2ccccc2)CC=CC1	-0.1%	-0.8	0.3%	-1.0%	-0.1%	-5.3
CCc1ccc2oc(C(=O)NC3CCS(=O)(=O)C3)cc(=O)c2c1 (stereo not drawn)	/	-3.2	-5.3%	13.4%	33.8%	-4.7
COc1ccc(N(CC(=O)Nc2cccnc2)S(=O)(=O)c2ccc(C)cc2)cc1Cl	0.9%	-1.2	22.9%	-15.5%	?	4.3
CCOc1cc(C(=S)N2CCOCC2)ccc1OS(=O)(=O)c1ccc(C)cc1	-1.2%	3.2	?	4.0%	-20.2%	3.5
CC1=CCC(C(=O)O)C(C(=O)O)C1 (stereo not drawn)	4.9%	-6.8	39.8%	2.6%	53.9%	-8.6
CC(C)NC(=O)CSc1nc(-c2ccccc2)cs1	-1.9%	25.9*	66.7%	/	186.1%	88.7*
O=C(NNC(=O)C(c1ccccc1)c1ccccc1)c1ccccn1	6.3%	-1.3	2.62µM*	-13.1%	3.7µM*	1.0
COc1ccc2c(c1)nc1n2CN(CC2CCCO2)CN1Cc1ccccc1 (stereo not drawn)	5.6%	31.9*	11.7µM*	-3.5%	9.28µM*	49.3*
CCCCNC(=O)C(CC)(ONc1ccccc1C(F)(F)F)c1ccccc1 (stereo not drawn)	-2.7%	/	?	/	13.1µM*	/
Cc1ccc2occ(CN3CCN(c4ccccc4)CC3)c(=O)c2c1	-0.5%	2.7	26.0%	-9.5%	5.0%	8.0
COc1cc(CO)c(OC)c([N+](=O)[O-])c1	6.2%	-2.1	53.1%	2.8%	33.8%	16.7
CCOC(=O)c1ccc(NC(=O)CN(Cc2ccc(Cl)cc2)S(C)(=O)=O)cc1	-15.1%	-3.0	/	5.1%	-14.4%	1.7
CCOC(=O)CCNC(=O)N1CCCC(N2CCN(c3ccc(OC)cc3)CC2)C1 (stereo not drawn)	1.2%	-3.8	2.94µM*	7.2%	-2.0%	/
COc1ccc(NC(=O)CCc2c(C)nn(-c3ccc(N4CCOCC4)nn3)c2C)cc1	24.5%	19.5	?	3.1%	-4.1%	37.8
COc1ccc(NC(=O)CSc2nnc(C3CCCCC3)o2)c(OC)c1	6.8%	-3.0	-0.8%	-9.9%	6.8%	20.2
N[C@@H](COP(=O)(O)O)C(=O)O	/	/	/	2.7%	/	/
Cc1cccc(C(=O)N2CCC(=O)N(C(COCc3cccc(C(F)(F)F)c3)Cc3ccccc3)CC2)c1 (stereo not drawn)	-5.7%	-2.1	9.28µM*	-0.6%	?	-3.1
SMILES	SARS PLP yeast	CHX counter	Pf growth 96h	NS1 inh	Pf growth 48h	Shiga inhibitor
CCN(CC)CC(=O)Nc1scc2c1c(=O)oc1ccccc12	0.0%	5.7	0.0%	-3.0%	36.1%	22.8
CC(=O)N1CN(C2CC(C)(C)NC(C)(C)C2)Cc2c1sc1c2CCCC1	-11.5%	-0.7	11.7µM*	-8.6%	11.7µM*	-2.1
Cc1ccn2c(NC(=O)C(C)(C)Oc3ccc(Cl)cc3)c(-c3cccs3)nc2c1	-34.4%	-0.9	11.7µM*	-8.0%	-22.4%	-9.0
Cc1sc(N)nc1-c1ccc(Oc2ccccc2)cc1	-20.7%	19.3*	?	-135.4%	62.7%	78.0
COc1cc(Cl)ccc1OCc1cc(C(=O)N(C)CC2CCCCO2)no1 (stereo not drawn)	-6.5%	40.3*	?	-10.9%	13.7%	88.3*
CCc1ccc(NC(=O)C2CCCN(S(=O)(=O)c3cccs3)C2)cc1 (stereo not drawn)	-0.4%	21.4*	?	12.3%	?	30.0
CC1(C)C2CC=C(/C=N/NC(=S)NCCc3ccccc3)C1C2 (stereo not drawn)	-1.1%	17.5*	1.47µM*	-0.5%	?	29.3
Cc1cccc(-n2ncc3c(Nc4ccc(F)cc4)ncnc32)c1	-8.9%	43.6*	?	-2.5%	?	52.5*
O=C(CSc1nc(Nc2ccccc2)nc(N2CCOCC2)n1)Nc1ccc([N+](=O)[O-])cc1	3.1%	-1.5	/	0.6%	11.7µM*	2.5
CC(C)(C)NC(=S)N/N=C\c1ccc(-c2ccc([N+](=O)[O-])cc2)o1	-0.9%	37.4*	3.7µM*	6.2%	?	73.0*
CCCn1c(=S)[nH]c2cc(C(=O)N3CCN(C(=O)OCC)CC3)ccc2c1=O	2.9%	7.2	?	-9.8%	13.9%	-7.9
CN1C(=O)C2(Oc3ccccc3C3CC(c4ccccc4)=NN32)c2ccccc21 (stereo not drawn)	-23.0%	27.6*	38.2%	-1.7%	34.7%	77.8*
Brc1ccc(OCCN2CCOCC2)cc1	-6.7%	15.2	?	3.8%	17.2%	23.0*
O=C(NNc1nc(Nc2ccccc2)nc(N2CCOCC2)n1)Nc1ccc(Cl)cc1	-4.7%	12.5	177.9%	/	10.4µM*	-5.5
Cc1ccc(-c2nc(C(=O)NCC3CCCO3)cc3c2[nH]c2ccccc23)cc1 (stereo not drawn)	-12.4%	-2.8	?	-17.6%	7.38µM*	10.5
CC1=NNC(=O)/C1=C\c1cn(-c2ccccc2)nc1-c1cccs1	-66.5%	-8.6	8.28µM*	7.5%	?	-14.7
CC/C=C/[C@@H](c1ccccc1)[C@H](C)C(O)CC(=O)SC(C)(C)C (stereo partly drawn)	/	-1.8	/	/	/	35.1
O=C(COC(=O)c1cc2ccccc2oc1=O)Nc1ccc(F)cc1F	-1.9%	51.5*	53.3%	-2.9%	53.6%	118.0*
NS(=O)(=O)c1ccc(N/C=C\C(=O)c2ccc3ccccc3c2)cc1	-9.4%	31.1*	22.4%	3.4%	35.5%	17.9
COc1ccc(-n2cc(CNCC3CCOCC3)c(-c3cccc(F)c3)n2)cc1	0.0%	7.6	17.8%	2.6%	?	6.8
CC(C)NC(=O)COC(=O)c1ccc(Oc2ccccc2)cc1	10.8%	3.5	-4.9%	-104.4%	/	-5.7
O=C(C[n+]1cc(-c2ccccc2)n2c1CCC2)c1cccs1	0.1%	-3.8	?	/	?	-3.9
O=C(CSc1nc2ncc(Cl)cc2[nH]1)N1CCOCC1	5.6%	/	/	/	/	/
CCc1ccccc1NC(=O)CCc1c(C)nc(SC)nc1C	-1.1%	-1.9	?	6.5%	-25.2%	30.0
CN(C(=O)COc1ccc(Cl)cc1)c1nnc(C23CC4CC(CC(C4)C2)C3)s1	0.7%	-2.1	54.4%	1.7%	16.5%	-4.1
C/C(=N\NC(=O)c1cc(C(C)C)[nH]n1)c1ccco1	-12.0%	66.7*	-16.6%	10.0%	166.2%	138.3*
COc1ccccc1N1CCN(c2ccc(-c3ccccc3)nn2)CC1	-0.5%	42.2*	3.4%[5.75 µM]	-31.4%	-65.1%	138.9*
Cc1noc(-c2ccc(Cl)cc2)c1C(=O)O/N=C(\N)c1ccc(C(C)(C)C)cc1	-17.4%	-3.3	?	-123.1%	?	15.1
